For 8 sequences, binding signal results are on record in paper PMC4081100, “A DNA-binding-site landscape and regulatory network analysis for NAC transcription factors in Arabidopsis thaliana”.

Holding throughout (assay): universal protein binding microarray (PBM); transcription factors of Arabidopsis thaliana; high values mean tight binding
In assay [1] the target is T1, GST-ANAC092(1-176) (Arabidopsis thaliana, UniProt Q9FKA0 1-176).
T1 sequence: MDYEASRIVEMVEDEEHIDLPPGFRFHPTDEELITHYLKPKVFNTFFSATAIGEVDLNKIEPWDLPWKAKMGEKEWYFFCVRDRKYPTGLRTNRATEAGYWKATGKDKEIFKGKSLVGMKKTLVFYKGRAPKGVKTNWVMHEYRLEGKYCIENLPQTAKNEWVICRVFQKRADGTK
To be noted: protein: recombinant; tags: GST; chain copies: 2; dsDNA, one strand shown. In short, it runs like this: (§1)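 GST-tagged proteins (NAC-domain, full-length or DNA-binding-domain) were induced in cells, with zinc acetate supplied for zinc-finger proteins, then purified on glutathione–Sepharose 4B. Each was tested in duplicate at 200 to 500 nM final on custom all-10-mer Agilent 4 × 180K arrays rendered double-stranded by primer extension. The binding value is the normalised enrichment score (E-score) across gapped and ungapped 8-mers.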

The target in assay [2] is GST-NTL6(1-168) (Arabidopsis thaliana, UniProt Q9SCK6 1-168). The note with it: protein: recombinant; tags: GST; chain copies: 2; dsDNA, one strand shown. Summed up:
as §1

Assay [3] concerns the target T2, GST-ANAC019 NAC domain (Arabidopsis thaliana, UniProt Q9C932 14-162).
T2 sequence: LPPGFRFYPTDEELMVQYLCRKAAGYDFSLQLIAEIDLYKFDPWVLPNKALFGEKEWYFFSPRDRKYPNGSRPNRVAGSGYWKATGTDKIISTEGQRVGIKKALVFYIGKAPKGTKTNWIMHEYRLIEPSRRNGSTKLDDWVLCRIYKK
The note with it: protein: recombinant; tags: GST; chain copies: 2; dsDNA, one strand shown. In short, it runs like this:
as §1

Assay [4] concerns the target T3, GST-ATAF1 NAC domain (Arabidopsis thaliana, UniProt Q39013 7-158).
T3 sequence: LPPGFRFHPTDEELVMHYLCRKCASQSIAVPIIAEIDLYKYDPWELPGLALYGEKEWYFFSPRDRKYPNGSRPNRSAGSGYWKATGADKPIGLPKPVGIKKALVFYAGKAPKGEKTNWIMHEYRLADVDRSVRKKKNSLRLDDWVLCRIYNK
The note with it: protein: recombinant; tags: GST; chain copies: 2; dsDNA, one strand shown. In short, it runs like this:
as §1

The target in assay [5] is T4, GST-ANAC092(1-285) full length (Arabidopsis thaliana, UniProt Q9FKA0 1-285).
T4 sequence: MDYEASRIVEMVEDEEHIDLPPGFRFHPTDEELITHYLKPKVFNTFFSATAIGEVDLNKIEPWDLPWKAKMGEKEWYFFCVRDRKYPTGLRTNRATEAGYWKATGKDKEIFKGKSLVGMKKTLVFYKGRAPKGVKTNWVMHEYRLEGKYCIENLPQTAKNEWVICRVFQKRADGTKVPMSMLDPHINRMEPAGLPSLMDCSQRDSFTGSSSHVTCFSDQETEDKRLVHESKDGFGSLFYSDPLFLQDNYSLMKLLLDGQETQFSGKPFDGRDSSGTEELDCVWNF
To be noted: protein: recombinant; tags: GST; chain copies: 2; dsDNA, one strand shown. Summed up:
as §1

Assay [6] has as its target T5, GST-NST2(1-184) (Arabidopsis thaliana, UniProt Q9M274 1-184).
T5 sequence: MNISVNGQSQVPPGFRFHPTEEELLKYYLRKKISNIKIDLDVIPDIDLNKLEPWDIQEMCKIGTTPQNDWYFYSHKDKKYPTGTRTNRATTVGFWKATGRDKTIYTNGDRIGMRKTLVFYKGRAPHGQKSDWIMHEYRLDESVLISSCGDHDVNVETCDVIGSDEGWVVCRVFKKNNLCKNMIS
The note with it: protein: recombinant; tags: GST; chain copies: 2; dsDNA, one strand shown. Summed up:
as §1

Assay [7] deals with T6, GST-NTL8 NAC domain (Arabidopsis thaliana, UniProt Q9XIN7 14-156).
T6 sequence: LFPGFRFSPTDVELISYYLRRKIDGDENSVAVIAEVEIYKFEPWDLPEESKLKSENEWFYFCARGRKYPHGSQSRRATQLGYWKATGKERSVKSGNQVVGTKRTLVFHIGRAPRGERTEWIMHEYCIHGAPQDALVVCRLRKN
The note with it: protein: recombinant; tags: GST; chain copies: 2; dsDNA, one strand shown. Summed up:
as §1

Assay [8] concerns the target T7, GST-SND1(1-203) (Arabidopsis thaliana, UniProt Q9LPI7 1-203).
T7 sequence: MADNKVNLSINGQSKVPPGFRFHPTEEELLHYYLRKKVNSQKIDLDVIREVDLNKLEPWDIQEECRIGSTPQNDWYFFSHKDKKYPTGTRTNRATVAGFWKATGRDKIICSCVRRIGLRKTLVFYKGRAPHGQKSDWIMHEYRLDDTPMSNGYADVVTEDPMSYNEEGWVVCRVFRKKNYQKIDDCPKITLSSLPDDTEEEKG
The note with it: protein: recombinant; tags: GST; chain copies: 2; dsDNA, one strand shown. In short, it runs like this: as §1

For assay [9], the target named is T8, GST-VND7 NAC domain (Arabidopsis thaliana, UniProt Q9C8W9 9-158).
T8 sequence: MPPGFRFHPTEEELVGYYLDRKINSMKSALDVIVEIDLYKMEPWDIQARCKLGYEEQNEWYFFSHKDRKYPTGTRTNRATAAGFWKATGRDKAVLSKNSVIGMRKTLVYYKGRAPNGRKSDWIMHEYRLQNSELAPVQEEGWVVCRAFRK
The note with it: protein: recombinant; tags: GST; chain copies: 2; dsDNA, one strand shown. Summed up:
as §1

In assay [10] the target is GST-WRKY1(266-371) (Arabidopsis thaliana, UniProt Q9SI37 266-371). The note with it: protein: recombinant; tags: GST; dsDNA, one strand shown. Summed up: as §1
GST-WRKY1(266-371), sequence (Q9SI37 266-371): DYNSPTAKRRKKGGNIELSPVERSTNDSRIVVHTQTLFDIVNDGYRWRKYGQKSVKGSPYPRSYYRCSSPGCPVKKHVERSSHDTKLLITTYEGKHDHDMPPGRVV
Assay [11] addresses T9, GST-VND3 NAC domain (Arabidopsis thaliana, UniProt Q9FH59 12-162).
T9 sequence: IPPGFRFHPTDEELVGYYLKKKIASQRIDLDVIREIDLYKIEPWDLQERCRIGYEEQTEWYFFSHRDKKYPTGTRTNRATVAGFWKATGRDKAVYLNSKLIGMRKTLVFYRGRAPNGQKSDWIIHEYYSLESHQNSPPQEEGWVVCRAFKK
To be noted: protein: recombinant; tags: GST; chain copies: 2; dsDNA, one strand shown. Summed up:
as §1

Assay [12] has as its target T10, GST-ANAC055(1-171) (Arabidopsis thaliana, UniProt Q9LDY8 1-171).
T10 sequence: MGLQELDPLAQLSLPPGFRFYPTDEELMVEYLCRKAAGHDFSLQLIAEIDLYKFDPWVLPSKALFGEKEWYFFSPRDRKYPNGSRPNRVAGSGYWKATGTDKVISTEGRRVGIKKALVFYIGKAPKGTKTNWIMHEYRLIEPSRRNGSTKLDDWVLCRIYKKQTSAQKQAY
To be noted: protein: recombinant; tags: GST; chain copies: 2; dsDNA, one strand shown. In short, it runs like this:
as §1

For assay [13], the target named is T11, GST-NAP(1-166) (Arabidopsis thaliana, UniProt O49255 1-166).
T11 sequence: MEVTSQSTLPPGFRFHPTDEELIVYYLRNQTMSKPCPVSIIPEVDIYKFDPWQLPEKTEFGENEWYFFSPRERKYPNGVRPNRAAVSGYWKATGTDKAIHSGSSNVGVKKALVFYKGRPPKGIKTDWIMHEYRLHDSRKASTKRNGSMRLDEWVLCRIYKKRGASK
The note with it: protein: recombinant; tags: GST; chain copies: 2; dsDNA, one strand shown. In short, it runs like this:
as §1

GST-NTL6(1-168), sequence (Q9SCK6 1-168): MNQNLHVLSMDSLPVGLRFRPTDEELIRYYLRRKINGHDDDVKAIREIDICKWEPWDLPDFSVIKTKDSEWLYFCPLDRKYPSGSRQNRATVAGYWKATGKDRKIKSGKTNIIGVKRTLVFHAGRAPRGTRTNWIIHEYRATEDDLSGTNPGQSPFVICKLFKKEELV

Take CCCTCCCC: the binding signal in [1] stood at 0.299 E-score; in assay [2], 0.353 E-score; in assay [3], 0.226 E-score; in [4], 0.121 E-score; in assay [5], 0.308 E-score; in assay [6], 0.169 E-score. In addition, the binding signal amounted to 0.336 E-score in assay [7], 0.405 E-score in assay [8], 0.198 E-score in assay [9] and 0.0672 E-score in assay [10].
Regarding CCGTCAAA, the binding signal in assay [3] was determined as 0.164 E-score; in assay [8] it was 0.148 E-score; in [11], 0.0953 E-score; in assay [10] it was 0.409 E-score.
Take CACGCATA: the binding signal in [1] was 0.397 E-score; in assay [12], 0.0626 E-score; in [5] it was 0.411 E-score; in assay [13], 0.147 E-score; in assay [6], 0.121 E-score; in assay [8], 0.18 E-score. In [11], the binding signal came to 0.116 E-score.
Turning to GTTTCCTA, the binding signal was 0.118 E-score in [1]; 0.0734 E-score in [2]; 0.158 E-score in assay [3]; 0.133 E-score in [12]; 0.212 E-score in assay [4]; 0.179 E-score in assay [5]. Also, the binding signal in [13] amounted to 0.118 E-score; in [6], 0.169 E-score; in assay [7] it was 0.404 E-score; in assay [8], 0.106 E-score; in assay [11] it was 0.179 E-score.
On to CAGTCAAA, for which the binding signal in assay [1] amounted to 0.125 E-score; in [2], 0.0796 E-score; in [3], 0.0978 E-score; in [12] it was 0.063 E-score; in assay [4] it was 0.11 E-score; in assay [5], 0.0634 E-score. The binding signal in [13] worked out at 0.0821 E-score; in assay [7] it was 0.104 E-score; in assay [8], 0.124 E-score; in [9] it was 0.0973 E-score; in assay [10], 0.478 E-score.
In the case of GTCAAAAC, the binding signal in assay [4] is 0.178 E-score; in assay [5], 0.11 E-score; in assay [13], 0.111 E-score; in assay [7] it was 0.0569 E-score; in assay [8] it was 0.148 E-score; in assay [11], 0.176 E-score. In [10], the binding signal amounted to 0.447 E-score.
Regarding AGCGTCAA, the binding signal in assay [1] was 0.0554 E-score; in assay [4], 0.0689 E-score; in assay [5], 0.158 E-score; in [13] it was 0.0978 E-score; in [6] it was 0.135 E-score; in [7], 0.12 E-score. The binding signal in assay [8] was 0.246 E-score; in assay [9] it was 0.0921 E-score; in assay [10] it was 0.408 E-score.
In the case of CGTTGACA, the binding signal came out at 0.0727 E-score in assay [8] and 0.464 E-score in [10].
